Assay outcomes from PubChem BioAssay.
Rows were chosen to be rich in hits. Some 2.9% of all compounds tested hit in one or more screens of this group.
EPAC2 ant val – Validation qHTS for antagonist of cAMP-regulated guanine nucleotide exchange factor 4 (EPAC2). Rap guanine nucleotide exchange factor 4 (Homo sapiens), Q8WZA2. EPAC2 Rap1B BODIPY-GDP exchange, fluorescence. Potency, µM (top dose mostly 112 µM), for inactives: at the highest dose activity, negative = inhibition, most hits filed as inhibitors. hit rate 1.7% among 16,000. AID 1645886, 2021;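 also: 100% = activation by cAMP agonist control; nearly all actives have a fitted effect of over 40% in size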
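Fluorescent exchange read-out: 100 nM EPAC2 with 250 nM RAP1B–BODIPY-GDP and 50 uM GDP; BODIPY-GDP release lowers fluorescence. Read at 480/540 nm every 5 min for 30 min at room temperature; normalized to 6.5 mM cAMP.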
EPAC1 agonist – Validation qHTS for agonist of cAMP-regulated guanine nucleotide exchange factor 3 (EPAC1); Rap guanine nucleotide exchange factor 3 (Homo sapiens), O95398; EPAC1 Rap1b BODIPY-GDP exchange, fluorescence; Potency, µM, inactives show max response, positive = active, hits mostly activators; hit rate 1% among 16,000; also: nearly all actives have a fitted effect of over 70% in size
Target sequence (O95398 whole entry, looked up): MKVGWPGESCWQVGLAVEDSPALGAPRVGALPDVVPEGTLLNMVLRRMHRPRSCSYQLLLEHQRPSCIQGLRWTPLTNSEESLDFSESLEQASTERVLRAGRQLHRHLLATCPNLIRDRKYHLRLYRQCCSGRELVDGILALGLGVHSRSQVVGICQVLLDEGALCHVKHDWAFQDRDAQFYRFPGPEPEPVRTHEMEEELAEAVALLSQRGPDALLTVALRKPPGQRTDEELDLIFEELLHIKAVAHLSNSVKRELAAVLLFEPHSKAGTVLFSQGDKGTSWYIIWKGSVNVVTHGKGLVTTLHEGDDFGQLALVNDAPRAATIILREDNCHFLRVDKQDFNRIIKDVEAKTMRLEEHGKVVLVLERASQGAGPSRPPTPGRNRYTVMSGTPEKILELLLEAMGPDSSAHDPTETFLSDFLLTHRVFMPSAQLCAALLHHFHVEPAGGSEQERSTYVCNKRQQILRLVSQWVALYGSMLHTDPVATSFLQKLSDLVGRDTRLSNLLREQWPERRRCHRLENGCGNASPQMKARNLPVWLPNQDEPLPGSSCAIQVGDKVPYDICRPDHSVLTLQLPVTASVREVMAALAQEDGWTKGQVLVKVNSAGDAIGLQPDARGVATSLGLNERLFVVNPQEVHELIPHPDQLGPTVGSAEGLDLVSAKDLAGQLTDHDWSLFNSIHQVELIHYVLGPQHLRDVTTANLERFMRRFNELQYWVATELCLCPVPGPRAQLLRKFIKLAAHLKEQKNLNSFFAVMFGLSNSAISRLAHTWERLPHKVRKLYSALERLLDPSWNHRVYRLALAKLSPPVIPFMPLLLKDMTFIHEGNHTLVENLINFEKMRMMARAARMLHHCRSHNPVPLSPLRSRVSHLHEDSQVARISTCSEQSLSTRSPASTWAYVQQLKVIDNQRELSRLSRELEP
An asterisk follows results filed as active; ? = inconclusive; ! = repeats disagree; [ ] = another dose, or the depositor's remark. Calls follow the shape of the dose curve; as a rule, active = well fitted curve in the direction sought with a large enough effect; inconclusive = small, poorly fitted or top-dose-only effect, or another doubt; inactive = no such curve, though single readings can be large; an effect the other way counts as inactive or inconclusive. Unless noted, % is scaled to controls: 0 for no effect and ±100 for the full control effect; potency is read from the fitted curve at half-maximal effect.

SMILES | EPAC2 ant val | EPAC1 agonist
CCc1cc(OC)c(C[C@@H](C)N)cc1OC | -2.8%[239 µM] | 4.3%
C[C@]12CC[C@@H](O)C[C@H]1CC[C@@H]1[C@H]2CC[C@]2(C)C(=O)CC[C@@H]12 | 3.9% | -20.0%
CN1[C@H]2CC[C@@H]1[C@@H](C(=O)O)[C@@H](OC(=O)c1ccccc1)C2 | ? | 2.8%
O=C1c2ccccc2C(=O)C1C(=O)C(c1ccccc1)c1ccccc1 | 79.4µM* | 20.8%
CCN(CC)CCO[C@H]1CC[C@@]2(C)C(=CC[C@@H]3[C@@H]2CC[C@]2(C)C(=O)CC[C@@H]32)C1 | 4.9% | 22.7%
CCCCCCCCc1ccc(O)cc1 | 35.5µM* | -224.9%
[2H]C([2H])([2H])[C@H](N)Cc1ccccc1 | 33.0% | ?
CC(=O)O[C@H]1C[C@H](O[C@H]2[C@@H](O)C[C@H](O[C@H]3[C@@H](O)C[C@H](OC4CC[C@@]5(C)[C@H](CC[C@@H]6[C@@H]5CC[C@]5(C)[C@@H](C7=CC(=O)OC7)CC[C@]65O)C4)O[C@@H]3C)O[C@@H]2C)O[C@H](C)[C@H]1O[C@@H]1O[C@H](CO)[C@@H](O)[C@H](O)[C@H]1O (some centres undefined) | 0.5% | -12.4%
CCOC(=O)[C@]12Cc3cc4c(cc3[C@H]1N(Cc1ccccc1)C(=O)c1ccccc12)OCO4 | ? | 23.1%
Cc1ccccc1-n1c(C)nc2ccccc2c1=O | 5.0%[239 µM] | -8.9%
C[C@@H]1[C@H]2Cc3ccc(O)cc3[C@]1(C)CCN2C | 48.5%[453 µM] | 4.5%
O=c1c2ccccc2[se]n1-c1ccccc1 | 39.8µM*! | 7.8%
CCCCC/C=C\C/C=C\C/C=C\C/C=C\CCCC(=O)NCC(=O)O | 40.3% | 8.5%
CCCCCc1cc(O)c2c(c1)OC(C)(C)[C@@H]1CCC(C)=C[C@@H]21 | ? | -67.1%
COc1cc(C[C@@H](C)N)c(OC)cc1Br | 5.8%[239 µM] | -14.3%
COP(=S)(OC)Oc1ccc(SC)c(C)c1 | ? | 10.1%
CCCCC/C=C\C/C=C\C/C=C\C/C=C\CCCC(=O)Nc1ccc(O)cc1 | 31.6µM* | -69.6%
CCOP(=O)(NC(C)C)Oc1ccc(SC)c(C)c1 (centres undefined) | 50.1µM* | -45.1%
CCCCc1ccc(C(=O)O)nc1 | -6.2% | -0.9%
CC(=O)Oc1c2c(c(CC=C(C)C)c3c1C(=O)C1=CC4CC5C(C)(C)OC(C/C=C(\C)C(=O)O)(C4=O)[C@]15O3)OC(C)(CCC=C(C)C)C=C2 (some centres undefined) | 70.8µM* | -207.3%
C[C@]12CC[C@H](O)C[C@H]1CC[C@@H]1[C@@H]2CC[C@]2(C)[C@@H](c3ccc(=O)oc3)C[C@H]3O[C@]132 | -5.0% | -9.8%
CC[C@H]1C[C@@H]2C[C@H]3c4[nH]c5ccc(OC)cc5c4CCN(C2)[C@@H]13 | 14.6%[239 µM] | 15.2%
O=c1oc2ccccc2c(O)c1C(CC(O)c1ccc(-c2ccc(Br)cc2)cc1)c1ccccc1 (centres undefined) | 79.4µM* | -13.9%
C[C@@H](Cc1ccccc1)N(C)C | 8.7% | -13.1%
CCOC(=O)[C@]12Cc3cc(N(C)C)ccc3[C@H]1N(Cc1ccccc1)C(=O)c1ccccc12 | 79.4µM* | 29.3%
CCC(=O)C(CC(C)N(C)C)(c1ccccc1)c1ccccc1 (centres undefined) | 12.0%[239 µM] | ?
COC(=O)/C(C)=C\CC12OC(C)(C)C3CC(C=C4C(=O)c5c(OC)c6c(c(CC=C(C)C)c5OC431)OC(C)(CCC=C(C)C)C=C6)C2=O (centres undefined) | -22.6% | -78.0%
O=C(Nc1ccccc1-c1ccc(Cl)cc1)c1cccnc1Cl | 8.91µM* | 25.3%
Clc1ccc(CSC(Cn2ccnc2)c2ccc(Cl)cc2Cl)cc1 (centres undefined) | 44.7µM*! | 50.1µM*!
CO[C@H]1[C@@H](O)C[C@H](O[C@H]2[C@@H](O)C[C@H](O[C@H]3[C@@H](O)C[C@H](O[C@H]4CC[C@@]5(C)[C@H](CC[C@@H]6[C@@H]5C[C@@H](O)[C@]5(C)[C@@H](C7=CC(=O)OC7)CC[C@]65O)C4)O[C@@H]3C)O[C@@H]2C)O[C@@H]1C | -8.5% | -30.4%
